# The list is not random: actives were taken first. Their share in the collection is about 0.47%.
# AID inhibitor: blocks human AID cytidine deaminase activity; Q9GZX7; AID deamination FRET fluorescence, UDG-coupled, 4 h; Potency, µM (doses to about 115 µM), actives largely listed as inhibitors; actives 0.32% (n = 91,000); also: nearly all actives have a fitted effect of over 25% in size
# Target sequence (Q9GZX7 whole entry, looked up): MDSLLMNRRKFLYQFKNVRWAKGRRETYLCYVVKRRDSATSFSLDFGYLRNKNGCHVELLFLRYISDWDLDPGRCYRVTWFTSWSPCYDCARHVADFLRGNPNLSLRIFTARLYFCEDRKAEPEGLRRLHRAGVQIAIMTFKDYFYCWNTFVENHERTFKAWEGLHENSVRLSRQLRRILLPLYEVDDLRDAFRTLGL
# UDG counter: blocks uracil-DNA glycosylase in AID counter-screen; FRET deamination/UDG coupled assay, UDG read, 4 h; Potency, µM (top dose mostly 115 µM), without a hit: top-dose activity change, negative = inhibition, usual class: inhibitors; actives 0.14% (n = 91,000); also: nearly all actives have a fitted effect of over 65% in size
# * marks the source's active call; other numbers are inactive results; i = inactive; ? = inconclusive; [ ] = another dose, or the depositor's remark. Calls follow the shape of the dose curve; as a rule, active = well fitted curve in the direction sought with a large enough effect; inconclusive = small, poorly fitted or top-dose-only effect, or another doubt; inactive = no such curve, though single readings can be large; an effect the other way counts as inactive or inconclusive. % is scaled to controls: 0 for no effect and ±100 for the full control effect; potency is read from the fitted curve at half-maximal effect.
SMILES,AID inhibitor,UDG counter
NCC(O)c1cc(O)c(O)cc1F (centres undefined),50µM*,-4%
C=CCOc1cccc(CNCCc2ccccc2)c1,i,-13%
CC12CNCC(C)(CNC1)C2=O,?,50µM*
Cc1c(C(c2ccc(O)cc2)c2c(O)c3ccccc3oc2=O)c(=O)n(-c2ccccc2)n1C (centres undefined),i,4%
O=c1oc2ccccc2c(O)c1C(c1cccc(O)c1)c1c(O)c2ccccc2oc1=O,50µM*,-3%
CCCc1ccc(OCC(=O)Nc2ccc(Cl)cc2C(=O)c2ccccc2)cc1,i,0%[57.5 µM]
COc1ccc(OC)c(C(c2c(O)c3ccccc3oc2=O)c2c(C)n(C)n(-c3ccccc3)c2=O)c1 (centres undefined),i,-3%
COc1ccccc1-n1c(/C=C/c2ccccc2)nc2ccccc2c1=O,i,0%
COc1ccc(-n2c(/C=C\c3ccccc3F)nc3ccccc3c2=O)c(OC)c1,?,79µM*
O=c1oc2ccccc2c(O)c1C(c1ccccc1)c1c(O)c2ccccc2oc1=O,45µM*,13%
O=C(Nc1ccc2c(c1)OCCO2)c1cccn(Cc2ccccc2)c1=O,i,-23%
COc1ccc2[nH]c(C)c(CCNCC(C)(C)C)c2c1,i,0%
COc1ccc2[nH]c3c(c2c1)CCNC3,i,-15%
O=C(COc1ccccc1[N+](=O)[O-])N1CCN(CCc2ccncc2)CC1,i,0%[57.5 µM]
Cc1ccc(-n2c(CC3C(=O)Nc4ccccc43)nc3ccccc3c2=O)cc1 (centres undefined),i,1%
